Data: PubChem BioAssay AID485364 (National Center for Advancing Translational Sciences (NCATS), 2010)
The campaign covered roughly 360,000 compounds. About 11,000 (3.1%) were called active. About 4% were inconclusive and are not listed. Shown is part of a subset that was picked to be rich in actives. Values without a mark were called inactive. The call rests on the fitted dose curve; in most records, active means well fitted inhibition curve with a large enough effect; inconclusive means small, poorly fitted or top-dose-only effect; inactive means no such curve, though single readings can be large or run the other way.

biological target: Schistosoma mansoni thioredoxin glutathione reductase (TGR) (UniProt Q962Y6); test: qHTS Assay for the Inhibitors of Schistosoma Mansoni Peroxiredoxins; details: purified TGR, DTNB reduction, TNB absorbance 405 nm; series mostly up to 114 µM; activity change, negative = inhibition: at the top concentration; further: nearly all actives have a fitted effect of over 60% in size
Excerpt: Schistosomiasis is a major neglected tropical disease that currently affects over 200 million. It is caused by different species of flatworms, such as Schistosoma mansoni. Over the last century, drugs to treat the disease have evolved from potassium antimonyl tartrate, artemisinin, oxamniquine, to praziquantel, with praziquantel remaining the universally-used single drug of choice over the past three decades. However, transmission rates have changed little with praziquantel, and there is evidence for the development of drug resistant parasites. Because there is currently no suitable alternative therapy available, there is an urgent need to identify new targets and drugs for schistosomiasis treatment. Thioredoxin glutathione reductase (TGR), one uniquely positioned S. mansoni enzyme, has been identified as a major component of the worms' distinct and compressed antioxidant "firewall". TGR is a multifunctional enzyme that catalyzes the interconversion between reduced and oxidized forms of both glutathione (GSH) and thioredoxins, thus making it an attractive new antiparasitic target. Recently, a quantitative high-throughput screen of the NIH Molecular Libraries Small Molecule Repository (MLSMR, ~71K at the time of the screen in 2007) was performed using an assay that targeted both TGR and peroxiredoxin2 (Prx2, an H2O2-reducing enzymatic component of the S. mansoni redox "firewall") by following the decrease of NADPH fluorescence. […] Additional mechanistic link between exogenous NO donation and parasitic injury for the oxadiazole-2-oxide class of compounds was also expanded and better defined. Although the screen addressed both TGR and Prx2, the assay required post-screen target deconvolution for further characterization of the actives. In addition, the fluorescence assay was also subject to fluorescence interference from compound library members. We have developed a 1536-well-based kinetic HTS assay to address TGR alone. The assay followed the reduction of 5, 5'-dithiobis (2-nitrobenzoic acid) (DTNB) (Ellman's reagent) by NADPH and measured the increase in absorbance at 412 nm of the reaction product, TNB. […] This assay format can be used to screen the current MLSMR collection (with >300K compounds available) to find novel TGR inhibitors. Furoxan is a good choice to serve as a positive control in the primary HTS assay.
Three microliters of reagents (100 uM NADPH and 20 nM TGR or 100 uM NADPH as no-enzyme control) were dispensed into 1,536-well black clear-bottomed plates. Compounds (23 nL) were transferred via Kalypsys pin tool equipped with 1536-pin array (10 nL slotted pins, V&P Scientific, San Diego, CA). The plates were then be incubated for 15 min at room temperature, and 1 uL aliquot of 500 uM NADPH were added, immediately followed by a 1 uL aliquot of 15 mM DTNB to start the reaction. The plate was transferred to a ViewLux high-throughput CCD imager (Perkin-Elmer, Wellesley, MA) where kinetic measurements of the TNB absorbance were acquired using a 405 excitation filter. Throughout the screen, reagent bottles and all liquid lines were made light-tight to minimize reagent degradation. All screening operations were performed on a fully integrated robotic system (Kalypsys, San Diego, CA) containing one RX-130 and two RX-90 anthropomorphic robotic arms (Staubli, Duncan, SC). Library plates were screened starting from the lowest and proceeding to the highest concentration, and a "double-dipping" step of the highest concentration was required to access higher concentrations of compounds. Vehicle-only plates, with DMSO being pin-transferred to the entire column 5-48 compound area, were inserted uniformly at the beginning and the end of each library in order to monitor for and record any shifts in the background, which can be affected by reagent dispensers or loss in enzyme activity overtime. […]
On the % scale 0 is the no-effect control and ±100 the full control effect; potency means the concentration at half of the fitted maximal effect.

| SMILES | activity change, negative = inhibition [%] | Potency |
| --- | --- | --- |
| COc1cc(-c2noc(-c3ccc(N4CCCC4)c([N+](=O)[O-])c3)n2)cc(OC)c1OC | -30 | – |
| O=C(O)c1ccc(COc2c(F)c(F)cc(F)c2F)o1 | – | 35.5 µM (active) |
| NC(=O)CSc1nc2c(oc3ccccc32)c(=O)n1Cc1ccccc1 | 5.1 | – |
| COc1cc(OC)cc(-c2nc3nc(C)c(CCC(=O)Nc4ccc(C)cc4)c(C)n3n2)c1 | -1.28 | – |
| COc1ccc(CCNC(=O)c2cn(C)c3ccc(S(=O)(=O)N(C)C4CCCCC4)cc3c2=O)cc1OC | 25.8 | – |
| Cc1c(CNC2CCCCC2)c(C(=O)O)c(C)n1Cc1cccc(Cl)c1 | -3.74 | – |
| O=c1[nH]c2ccccc2n2c(-c3ccccc3)nnc12 | – | 0.1 µM (active) |
| CCOc1ccc(N(CC)C(=O)c2noc3c2COc2ccc(C)cc2-3)cc1 | -10.9 | – |
| Cc1cc([N+](=O)[O-])ccc1NCc1cccc([N+](=O)[O-])c1 | -14 | – |
| N#CC1=C(N)Oc2c(sc3ccccc23)C1c1ccco1 (stereo not given) | – | 31.6 µM (active) |
| C=CS(=O)c1sc(Cl)c(N2CCOCC2)c1[N+](=O)[O-] (stereo not given) | – | 0.199 µM (active) |
| Oc1ccc2ccccc2c1N=Nc1nccs1 | – | 17.8 µM (active) |
| Cc1c(Cl)cccc1NC(=O)N1CCN(C(=O)c2nsc3ccccc23)CC1 | -2.35 | – |
| CCc1cc2c(-c3ccccc3)cc(=O)oc2c2c1OCN(Cc1ccc(C)cc1)C2 | -3.03 | – |
| CCCC12CN3CC(CCC)(CN(C1)C3c1c[nH]c3ccc(OC)cc13)C2=O (stereo not given) | 34.3 | – |
| Cn1c(=O)c2c(ncn2CC(=O)Nc2cccc(C(F)(F)F)c2)n(C)c1=O | 7.76 | – |
| N#Cc1ccccc1S(=O)(=O)N1CCN(Cc2c(O)ccc3ccccc23)CC1 | – | 0.891 µM (active) |
| Cc1c(C(=O)N(C)C)sc2c1c(=O)n(-c1ccc(F)cc1)c(=O)n2CC(=O)N(C)c1ccccc1 | 9.3 | – |
| Cc1cc(C)c2oc(C(=O)Nc3ccc(S(=O)(=O)N(C)c4ccccc4)cc3)cc(=O)c2c1 | 14.3 | – |
| O=C1[C@@H]2C(Cc3ccc(O)cc3)NC3(C(=O)Nc4ccc(F)cc43)[C@@H]2C(=O)N1c1ccc(F)cc1 (stereo not given in full) | -9.3 | – |
| O=C(O)c1cc(Cl)c(Cl)cc1C(=O)Nc1cccc2ncccc12 | 2.58 | – |
| Cc1ccc(Cl)cc1-c1ccc(/C=N/n2cnnc2)o1 | 5.78 | – |
| O=C(NCC(c1ccco1)N1CCc2ccccc21)c1cccc(F)c1 (stereo not given) | 2.37 | – |
| C=C(C)C(=O)O[C@H]1C/C(C)=C\C(=O)/C=C(\C)[C@H](O)[C@@H]2OC(=O)C(=C)[C@@H]21 | – | 3.55 µM (active) |
| CC1(C)CC(=O)C/C(=N\NC(=O)c2cccs2)C1 | -31.1 | – |

| SMILES | activity change, negative = inhibition [%] | Potency |
| --- | --- | --- |
| CSc1ncccc1C(=O)Nc1ccc(C)cn1 | 3.44 | – |
| CCc1cc2c(cc3c(=O)n(CC(=O)NCc4cccc(Cl)c4)nc(CC)n32)s1 | 4.93 | – |
| O=C1C(=O)N(CC2COc3ccccc3O2)c2ccccc21 (stereo not given) | 5.93 | – |
| CCNC(=S)N1CCN(CCN=CC2=C(O)CC(C)(C)CC2=O)CC1 | -20.2 | – |
| COc1ccc(-c2nn(CC(=O)NC3CCCC3)c3c2cnc2ccc(F)cc23)cc1 | -3.89 | – |
| O=C(CCl)N(Cc1cccc([N+](=O)[O-])c1)c1cccc(Cl)c1 | – | 2.51 µM (active) |
| O=C(NCc1ccccc1)c1cccc(NC(=O)N2CCSc3ncccc32)c1 | 0.268 | – |
| C/C(=N\NC(=O)c1ccc2ccccc2c1)c1cccnc1 | -1.51 | – |
| CCOc1ccccc1C(=O)NC1(C(F)(F)F)C(=O)Nc2c1c(=O)[nH]c(=O)n2-c1ccc(F)cc1 (stereo not given) | 8.33 | – |
| COc1ccc(S(=O)(=O)N(CC(=O)NCc2ccco2)c2ccc(F)cc2)cc1 | -7.27 | – |
| CN(Cc1ccccc1)c1ncnc2onc(-c3ccc(F)cc3)c12 | 1.52 | – |
| Cc1ccccc1NC(=S)Nc1cccc([N+](=O)[O-])c1 | – | 44.7 µM (active) |
| Cc1ccc(CNC(=O)Cn2cnc(S(=O)(=O)N3CCCCC3)c2)o1 | -23.2 | – |
| CC(=O)c1ccc(NC(=O)CSc2nnc(NC(=O)Nc3ccccc3)s2)cc1 | 1.64 | – |
| O=C(O)CCCC(=O)N1N=C(c2ccco2)CC1c1ccco1 (stereo not given) | -32.6 | – |
| CCN(C(=O)CSc1ncn[nH]1)c1cccc2ccccc12 | -5.37 | – |
| CCC(CC)c1nn2cc(-c3ccccc3)nc2s1 | 12.9 | – |
| Cc1c2cnn(CC(=O)NCCCN3CC(C)CC(C)C3)c(=O)c2c(C)n1Cc1ccc(Cl)cc1 (stereo not given) | -1.92 | – |
| Cc1ccc(-n2c(SCC(=O)c3ccccc3)nc3c([nH]c4ccccc43)c2=O)cc1 | 6.85 | – |
| Cc1ccc(S(=O)(=O)N2CCCC2C(=O)NCc2ccco2)cc1 (stereo not given) | – | 50.1 µM (active) |
| CCOc1ccc(C(=O)N2CCN(CCc3ccccn3)CC2)cc1 | -1.65 | – |
| CCOc1ccccc1NS(=O)(=O)c1c[nH]c(C(=O)OC)c1 | 0.0214 | – |
| CCOc1ccc(OCC)c(Nc2nc3ccccc3n3nnnc23)c1 | 1.06 | – |
| COc1ccccc1-n1c(-c2ccc(C)cc2)cn2c3c(=O)n(C)c(=O)n(C)c3nc12 | -0.306 | – |
| Cc1c(C(=O)Nc2cccc(Cl)c2)oc2ccc(S(=O)(=O)N3CCOCC3)cc12 | 1.77 | – |
